# Reference: ChEMBL document CHEMBL3988442, “University of Dundee, Small-Polar-MMV Screening Library” (2021)
# The campaign covered roughly 48,000 compounds. About 13,000 (27%) showed an effect of 50% or more. This is one part of the list.
# Tested on: Wolbachia pipientis
# Test: Anti-Wolbachia Cell-Based Screen
# Type: functional
# Design: scale not given: in the data most compounds retested in dose-response had high values
# Conditions: 5 µM
row,Structure (SMILES),Percent Effect [%]
1,Cc1nc(C(=O)N(CC(=O)N(C)C)CC(F)(F)F)c2ccccn12,1.81
2,CCC[C@H]1CN(c2nccc(OC)n2)C[C@@H]1NC(=O)C1CCOCC1,-2.049
3,CN1CCOC(C(=O)Nc2ccc3c(c2)nc(C(C)(C)C)n3C)C1 (stereo not drawn),1.099
4,COc1ccc(CN2CCCCCC2c2cccs2)c(OC)c1 (stereo not drawn),95.82
5,CCC(NC(=O)CS(=O)(=O)C1CCCC1)c1cc(F)ccc1F (stereo not drawn),-16.07
6,O=C1N[C@@H]2CCN(C(=O)C3CCC3)[C@@H]2C(=O)N1c1ccc(F)cc1,10.21
7,CC(C)C1CN(Cc2nccn2C(C)C)CCC(=O)N1CC1CC1 (stereo not drawn),-13.37
8,Cn1ncc2c(=O)[nH]c(CN3CCCC3CC3CCCCC3)nc21 (stereo not drawn),-0.1708
9,O=C(NC[C@H]1Cn2c(-c3ccccc3)cnc2CO1)C1CCOCC1,-9.795
10,Cc1cc(S(=O)(=O)Nc2cccc(-n3cccc3)c2)sc1C(=O)O,-5.79
11,O=C(c1ccccn1)N1CCC(S(=O)(=O)c2ccccc2)C1 (stereo not drawn),101.3
12,c1cnnc(N2CCCC(NCc3nc(-c4cccs4)no3)C2)c1 (stereo not drawn),-0.05894
13,Cc1cc(C(=O)N2CCCC(n3nc(C)cc3C)C2)on1 (stereo not drawn),6.311
14,Cl.Cl.Clc1cccc(C[C@@H]2NCCC[C@@H]2Nc2ccccc2)c1,167.6
15,Cc1ccc(Oc2ncccc2C(=O)N(C)CC2OCCO2)c(C)c1,132.9
16,c1ccc(CN2CCC(Nc3ncnc4c3CCNCC4)C2)cc1 (stereo not drawn),76.79
17,Cc1cc(C)c2ncn(CCC(C)O)c(=O)c2c1 (stereo not drawn),-16.19

row,Structure (SMILES),Percent Effect [%]
1,CNS(=O)(=O)c1cccc(CNc2ccc(C#N)cn2)c1,2.285
2,COc1ccc(CN2C[C@@H]3[C@H](CC(=O)N4CCCC4)[C@@H]3C2)cc1.O=C(O)C(F)(F)F,-9.887
3,O=C1CCC2(CCCN(C(=O)c3ccco3)CC2)N1 (stereo not drawn),-12.15
4,CC(=O)N1CCC(Cc2nccnc2-c2ccnn2C)CC1,105.5
5,c1ccc(NCc2cccc(OCCN3CCOCC3)c2)nc1,9.722
6,c1ccc2oc(CCCN3CCOC(Cn4cccn4)C3)nc2c1 (stereo not drawn),-3.137
7,Cc1n[nH]c(C)c1NC(=O)CN1CCCC1c1noc(C(C)C)n1 (stereo not drawn),106.9
8,CCOCCCC(=O)N1CCCC1c1nc(-c2ccccc2F)c[nH]1 (stereo not drawn),-5.002
9,Cc1nc(C(C)(C)NC(=O)Nc2cccc(C#N)c2)no1,-15.63
10,Cc1nn(C)cc1-c1ccnc(N2CCCN(CC(C)C)CC2)n1,87.41
11,c1ccc(NCc2cn3c(n2)CN(Cc2nccs2)CC3)nc1,0.03801
12,FC1(F)CCN(c2ccccc2)CC12CCN(c1ncccn1)C2 (stereo not drawn),4.725
13,Cn1ccnc1CN1CCC2(COCCN(S(=O)(=O)C3CC3)C2)C1 (stereo not drawn),106.3
14,CC(C)Oc1ncccc1CNC(=O)C1CCCN(C(=O)C2CC2)C1 (stereo not drawn),-12.74
15,CSCCC(O)C(=O)N1CCCN(Cc2ccc(F)cc2)CC1 (stereo not drawn),20.52
16,COCCN1CCC(NC(=O)NCC2(c3ccccc3)CC2)C1 (stereo not drawn),-5.464
